From PubChem BioAssay (NCI)
About 83,000 compounds went through this panel and 20% of them were active in at least one assay; those are over-represented in the sample as a whole.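 The endpoint reported here, percent growth, reads 100 for growth as untreated, 0 for no net growth and -100 for all cells dead.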 Values without a mark were called inactive. Activity calls are given as the source filed them.

The compounds below were run on PC-3 prostate (assay: NCI-60 one-dose screen, 48 h (100 = growth as untreated, 0 = no growth, -100 = all killed)). Conditions: 10 µM unless noted.
Protocol: Growth inhibition of the PC-3 human tumor cell line is measured as a screen for anti-cancer activity. Cells are grown in 96 well plates and exposed to the test compound for 48 hours. Compounds are tested at a single concentration, which is 10^-5 M for most compounds. The reported endpoint is percent growth (GI% or GIPRCNT), where numbers from 0 - 100% represent growth inhibition, and numbers from -100% - 0 represent cell death. For example, a value of 40 represents 60% growth inhibition. A value of 0 means no net growth occurred over the course of the experiment. A value of -40 indicates 40% of cells at the beginning of the experiment died by the end of the experiment. A value of -100 means all cells are dead at the end of the experiment.
NCI-60 Human Tumor Cell Lines Screen was performed using the standard one-dose NCI protocol, which is described in more detail at https://dtp.cancer.gov/discovery_development/nci-60/default.htm.
Compounds with GIPRCNT values below 10 were considered active. Activity score was based on GIPRCNT using the following formula: […]
Score is 0 for GIPRCNT values of 100 or above, 50 for GIPRCNT values of 0, and 100 for GIPRCNT values of -100.

SMILES | growth
Oc1cc(O)c2c(=S)cc(-c3ccc(Cl)cc3)oc2c1 | 28.4%
CC1=C(NCCN2CCCC2)C(=O)c2c(OCc3cccc(Cl)c3)cccc2C1=O | 69.9%
CCOC(=O)CC(=O)c1c(C)cc(C)cc1C | 103%
Cc1cc2cc3cc(C)c(N(C)C)cc3nc2cc1N(C)C | 4.41% (active)
COc1ccc2nc3cc(Cl)ccc3c(N3CCN(c4nccc(NCc5ccccc5)n4)CC3)c2c1 | 78.7%
NS(=O)(=O)c1ccc(Nc2nc3n[nH]c(Nc4ccccc4)c3c(=O)[nH]2)cc1 | 92.1%
Nc1ccc(Nc2nccc(-c3ccc4ccccc4c3)n2)cc1 | 58.7%
COc1ccc(/C=c2/c(=O)[nH]c3nc4sc(C)c(C)c4c(=O)n23)cc1 | 91%
COc1ccccc1/C=C(/C(=O)c1ccccc1)c1ccccc1 | 92.2%
O=C1C(Cl)=C(Cl)C(=O)c2c1nc1n2CCCC1 | 88.5%
Cc1cc(Nc2nc(-c3cccnc3)nc3ccccc23)n[nH]1 | 58.7%
CCN(CC)CCCC(C)N/C(=C1\C(=O)NC(=O)\C1=C(/NC(C)CCCN(CC)CC)c1cccc(OC)c1)c1cccc(OC)c1 (stereo not given) | -3.13% (active)
COc1cc(C2CC(=O)Nc3c2c(C)nn3-c2nc3ccccc3[nH]2)cc(OC)c1OC (stereo not given) | 75.2%
CC(C)(C)n1cc(-c2ccnc(NCCCNS(=O)(=O)c3cccc4ccccc34)c2)c(-c2cccc(O)c2)n1 | 21.1%
CC/C=C\C[C@H](F)C/C=C1/C(=O)C=C[C@@H]1C/C=C\CCCC(=O)O | 55%
CS(=O)(=O)c1ccc(-c2cnc3ccc(-c4cccc(S(C)(=O)=O)c4)nn23)cc1 | 37.6%
Nc1nc(-c2ccc(F)cc2)cc(-c2cnn(-c3ccccc3)n2)n1 | 114%
CCN1CCN(Cc2ccc(NC(=O)Nc3nc4ccc(Oc5ccnc(C(=O)NC)c5)cc4s3)cc2C(F)(F)F)CC1 | -63.3% (active)
CSc1nc(NCCCNc2ccnc3cc(Cl)ccc23)cc(-c2ccccc2)n1 | 59.9%
COc1cc(NCCCCN=C(N)NC(N)=NC(C)C)c2ncccc2c1 | 22.9%

SMILES | growth
c1ccc(CSc2ncnc3nc[nH]c23)nc1 | 112%
COc1ccc(S(=O)(=O)NCCNc2nccc(-c3c(-c4cccc([N+](=O)[O-])c4)nc4sccn34)n2)cc1 | 64.6%
CCC(C)[C@@H]1NC(=O)[C@@H]2CCCN2C(=O)[C@H](Cc2ccccc2)NC(=O)[C@@H]2CCCN2C(=O)[C@H](Cc2ccccc2)NC(=O)[C@@H]2CCCN2C(=O)[C@H](Cc2ccccc2)NC1=O (stereo not given in full) | 90.7%
COc1c(C2CC(=O)Nc3c2cnn3Cc2ccco2)cc2c(c1OC)OCO2 (stereo not given) | 24.6%
CCCCCCCCCCCCNC(=O)[C@H]1CSC(c2ccc(OC)c(F)c2)N1 (stereo not given in full) | -93.8% (active)
CCCCCCCCCCCCCCCC[N+]1(CC)CCCC1 | -77.6% (active)
COc1ncc(-c2ccc3ncnc(Nc4cccc(Cl)c4)c3c2)cc1NS(C)(=O)=O | 25.9%
CCOC(=O)c1ccc2c(c1)nc(/C=C/c1ccc(Cl)cc1)n2-c1cc(C(C)(C)C)[nH]n1 | 62.1%
O=C1Nc2ccccc2C12CC(c1ccc(Cl)cc1)=NN2 (stereo not given) | 78.2%
CC[n+]1ccc2c(c1)C(=O)c1nccc3c1c-2nc1ccccc13 | 3.26% (active)
O=C(CCN1CCOCC1)Nc1ccc(Cn2nnc3c2C(=O)c2nnn(Cc4ccc(NC(=O)CCN5CCOCC5)cc4)c2C3=O)cc1 | 17.7%
CC(=O)OCC(=O)C1CCC=CC1OC(C)=O (stereo not given) | 105%
COc1nc2c(cc1S(=O)(=O)c1ccccc1)CCc1c-2cnn1-c1ccc(Cl)cc1 | 88.2%
O=C(CN1CCN(c2cc3c(cc2F)c(=O)c(C(=O)N/N=C/c2ccccc2)cn3C2CC2)CC1)N/N=C\c1ccccc1 | 50%
CCN(CC)CCCC(C)Nc1ccnc2c(OC)cccc12 (stereo not given) | 104%
O=C1C=CC(=O)N1c1ccc(Cc2ccc(N3C(=O)C=CC3=O)cc2)cc1 | 91.2%
O=C1C[C@H](N2C(=O)c3ccccc3S2(=O)=O)C2CO[C@@H]1O2 | 99.7%
O=C1Nc2ccc(Br)cc2C12CC(c1ccccc1)=NN2 (stereo not given) | 29.4%
Nc1cc(-c2nc3sccn3c2-c2ccnc(NCCCNS(=O)(=O)c3ccc(F)cc3)n2)ccc1F | 48.6%
COc1ccc(Cl)cc1Nc1nc(C(F)(F)F)ccc1C(=O)N/N=C/c1cccnc1 | 43.7%
